Experimental data taken from PubChem BioAssay (EPA / NIEHS).
Records with an inconclusive call do not appear. Active and inactive are the calls of the source. Rule for the calls, unless noted: active = hit-call score of the fitted dose curve at least 0.9, where 1 is the maximum; inconclusive = response in the unintended direction; inactive = score below 0.9.

Key:
[1] = ATG_TAL_CIS: Attagene CIS-FACTORIAL HepG2 Assay for human TAL Basal Promoter (AID 2282966; active = hit-call score of the fitted dose curve at least 0.9, where 1 is the maximum; inactive = score below 0.9;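 note: background control endpoint measuring basal TAL promoter reporter mRNA not a specific factor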); conditions: HepG2 Attagene cis-factorial TAL promoter reporter; actives raise or lower the signal
In short: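 RT-PCR plus capillary electrophoresis quantifies reporter mRNA induction in transiently transfected HepG2 cells after 24 h chemical treatment. DMSO serves as negative control and baseline for bidirectional fitting.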

[2] = ATG_TGFb_CIS: Attagene CIS-FACTORIAL HepG2 Assay for human Transforming Growth Factor (TGF) (AID 2282967; active = hit-call score of the fitted dose curve at least 0.9, where 1 is the maximum; inactive = score below 0.9); conditions: HepG2 Attagene CIS TGFb reporter, mRNA transcription; actives raise or lower the signal
In short: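 HepG2 cells transiently transfected with cis-promoter-driven multiple reporter units measure endogenous TF activity; reporter mRNA quantified at 24 h by RT-PCR, FAM labeling, HpaI digestion and capillary electrophoresis. Bidirectional fit vs DMSO.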

[3] = ATG_VDRE_CIS: Attagene CIS-FACTORIAL HepG2 Assay for human Vitamin D Receptor Element (VDRE) (AID 2282968; active = hit-call score of the fitted dose curve at least 0.9, where 1 is the maximum; inactive = score below 0.9); conditions: HepG2 VDRE cis-reporter transcription, actives raise or lower the signal
In short: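 Reporter mRNA induction, quantified by capillary electrophoresis of fluorescently labelled RT-PCR products, was read 24 h after dosing HepG2 cells carrying transiently transfected cis-regulated reporter units; gain or loss relative to DMSO.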

[4] = target: Nuclear receptor subfamily 1 group I member 3 (Homo sapiens) (UniProt Q14994); experiment: ATG_CAR_TRANS: Attagene TRANS-FACTORIAL HepG2 Assay for human Constitutive Androstane Receptor (CAR) (AID 2282969); conditions: HepG2 Attagene TRANS-FACTORIAL CAR reporter;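 note: activators raise reporter mRNA above DMSO so AC50 marks induction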
In short: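 Readout is reporter mRNA induction, quantified by fluorescent primer extension and capillary electrophoresis after RT-PCR. Cells were HepG2 transiently carrying chimeric NR-Gal4 constructs with GAL4-UAS reporters, treated for 24 h; activity scored upward from DMSO.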

[5] = target: X-box-binding protein 1 (Homo sapiens) (UniProt P17861); experiment: ATG_Xbp1_CIS: Attagene CIS-FACTORIAL HepG2 Assay for human X-box Binding Protein 1 (XBP1) (AID 2282972; active = hit-call score of the fitted dose curve at least 0.9, where 1 is the maximum; inactive = score below 0.9); conditions: HepG2 XBP1 cis-element reporter, Attagene multiplex; actives raise or lower the signal
In short: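 HepG2 cells transiently transfected with cis-regulated multiple reporter transcription units; endogenous transcription factor activity measured 24 hours after chemical dosing. Reporter mRNA quantified by RT-PCR, 6-FAM primer extension, HpaI digestion and capillary electrophoresis; bidirectional fitting versus DMSO.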

[6] = ATG_M_19_TRANS: Attagene TRANS-FACTORIAL HepG2 Assay for M19 Transcription Factor (Internal Marker) (AID 2282974); conditions: HepG2 Attagene TRANS-FACTORIAL M19 internal marker reporter
In short: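 HepG2 transiently transfected with GAL4-UAS multiplex reporter constructs, exposed 24 h; reporter RNA quantified by RT-PCR, 6-FAM labeling, HpaI digestion and capillary electrophoresis; internal background marker fitted upward versus DMSO.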

[7] = ATG_GAL4_TRANS: Attagene TRANS-FACTORIAL HepG2 Assay for GAL4 (Internal Marker) (AID 2282976); conditions: HepG2 Attagene TRANS GAL4 internal marker reporter
In short: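 In transfected human HepG2 liver cells dosed 24 h, GAL4 reporter mRNA serves as a baseline marker. Detection by RT-PCR with fluorescent capillary electrophoresis, activity fitted upward relative to DMSO.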

[8] = ATG_M_06_TRANS: Attagene TRANS-FACTORIAL HepG2 Assay for M06 Transcription Factor (Internal Marker) (AID 2282983); conditions: HepG2 Attagene TRANS M06 internal marker reporter;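 note: reporter transcript level by RT-PCR then capillary electrophoresis fluorescence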
In short: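 Cells: HepG2, transient multi-reporter transfection. Exposure: 24 h. Detection: RT-PCR, 6-FAM labelling, HpaI digestion (2 h, 37 °C), capillary electrophoresis. Baseline: DMSO.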

[9] = target: Transcriptional activator Myb (Homo sapiens) (UniProt P10242); experiment: ATG_Myb_CIS: Attagene CIS-FACTORIAL HepG2 Assay for human Myeloblastosis (Myb) Proto-Oncogene Transcription Factor (AID 2282986; active = hit-call score of the fitted dose curve at least 0.9, where 1 is the maximum; inactive = score below 0.9); conditions: HepG2 Attagene CIS-FACTORIAL Myb reporter transcription; actives raise or lower the signal
In short: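 Transiently transfected HepG2 cells carrying a multiplexed cis-promoter reporter set report endogenous Myb activity after 24 h compound exposure. Reporter mRNA is read by RT-PCR with capillary electrophoresis of fluorescent products, fitted bidirectionally against DMSO.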

[10] = target: Nuclear respiratory factor 1 (Homo sapiens) (UniProt Q16656); experiment: ATG_NRF1_CIS: Attagene CIS-FACTORIAL HepG2 Assay for human Nuclear Respiratory Factor 1 (NRF1) Orphan Gene (AID 2282987; active = hit-call score of the fitted dose curve at least 0.9, where 1 is the maximum; inactive = score below 0.9); conditions: HepG2 NRF1 cis-element reporter, Attagene multiplex; actives raise or lower the signal
In short: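 HepG2 cells transiently transfected with multiple cis-regulated reporter units, exposed 24 h. Reporter mRNAs measured by RT-PCR, fluorescent labelling, HpaI digestion and capillary electrophoresis; bidirectional fitting against DMSO.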

[11] = target: Bile acid receptor (Homo sapiens) (UniProt Q96RI1); experiment: ATG_FXR_TRANS: Attagene TRANS-FACTORIAL HepG2 Assay for Farnesoid X Receptor (FXR) (AID 2282979); conditions: HepG2 Attagene TRANS FXR-GAL4 reporter transcription;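 note: hits raise reporter mRNA above DMSO so AC50 marks FXR activation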
In short: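 Reporter transcripts from transfected HepG2 cells were measured 24 h after dosing, using RT-PCR with capillary electrophoresis of 6-FAM-labelled fragments. The read-out reflects activity of exogenous FXR-Gal4 chimera on GAL4-UAS units, with induction relative to DMSO.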

[12] = target: Oxysterols receptor LXR-alpha (Homo sapiens) (UniProt Q13133); experiment: ATG_LXRa_TRANS: Attagene TRANS-FACTORIAL HepG2 Assay for human Liver X Receptor alpha (LXRa) (AID 2282980); conditions: HepG2 Attagene TRANS reporter, LXRa transactivation
In short: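 Chemical-induced reporter mRNA measured by RT-PCR with fluorescent labelling and capillary electrophoresis after 24 h dosing of transiently transfected HepG2 cells expressing exogenous NR-Gal4 chimeras; increases scored against DMSO baseline.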

[13] = target: Hepatocyte nuclear factor 4-alpha (Homo sapiens) (UniProt P41235); experiment: ATG_HNF4a_TRANS: Attagene TRANS-FACTORIAL HepG2 Assay for human Hepatocyte Nuclear Factor 4 alpha (HNF4a) (AID 2282982); conditions: HepG2 HNF4a transactivation reporter, mRNA readout
In short: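 Readout is fluorescent reporter-transcript fragments resolved by capillary electrophoresis after RT-PCR from HepG2 cells dosed for 24 h. Cells carried transfected GAL4-UAS reporter constructs measuring exogenous NR-GAL4 chimera activity; DMSO served as baseline.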

[14] = target: Nuclear receptor subfamily 4 group A member 2 (Homo sapiens) (UniProt P43354); experiment: ATG_NURR1_TRANS: Attagene TRANS-FACTORIAL HepG2 Assay for human Nuclear Receptor Related Protein 1 (NURR1) (AID 2282985); conditions: HepG2 Attagene TRANS reporter, mRNA readout
In short: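 Transient transfection of HepG2, human liver cells, with multiple GAL4-UAS reporter transcription units. Cells dosed 24 h, RNA isolated, reverse-transcribed, PCR-amplified, FAM-labelled, HpaI-digested, sized by capillary electrophoresis. DMSO served as negative control.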

[15] = target: Glucocorticoid receptor (Homo sapiens) (UniProt P04150); experiment: ATG_GR_TRANS: Attagene TRANS-FACTORIAL HepG2 Assay for human Glucocorticoid Receptor (GR) (AID 2282978); conditions: HepG2 Attagene TRANS GR reporter, mRNA transcription;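 note: activators score as hits since higher reporter transcript over DMSO is fitted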
In short: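 HepG2 cells transiently transfected with GAL4-UAS reporter units and exogenous GR-Gal4 chimera, dosed 24 h. Reporter mRNA by RT-PCR, FAM labeling, HpaI digest and capillary electrophoresis; gain-of-signal fit versus DMSO.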

[16] = ATG_M_32_TRANS: Attagene TRANS-FACTORIAL HepG2 Assay for M32 Transcription Factor (Internal Marker) (AID 2282984); conditions: HepG2 Attagene TRANS M32 internal marker reporter;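 note: transcript level of a background control reporter unit measured by RT-PCR and capillary electrophoresis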
In short: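 Measures reporter mRNA induction in human HepG2 liver cells after 24 h chemical treatment. Transcripts from transiently transfected GAL4-UAS reporter units are amplified, fluorescently labelled and sized by capillary electrophoresis; gain of signal relative to DMSO.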

[17] = target: Oxysterols receptor LXR-beta (Homo sapiens) (UniProt P55055); experiment: ATG_LXRb_TRANS: Attagene TRANS-FACTORIAL HepG2 Assay for human Liver X Receptor beta (LXRb) (AID 2282981); conditions: HepG2 Attagene TRANS GAL4-LXRb reporter, mRNA
In short: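 Transient transfection HepG2 (multiplexed RTUs, GAL4-UAS); NR-Gal4 chimera; 24 h exposure; RNA → RT-PCR → 6-FAM primer extension → HpaI → CE; increase vs DMSO.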

[18] = target: Estrogen receptor (Homo sapiens) (UniProt P03372); experiment: ATG_ERa_TRANS: Attagene TRANS-FACTORIAL HepG2 Assay for human Estrogen Receptor alpha (ERa) (AID 2282970); conditions: HepG2 Attagene TRANS ERa GAL4 reporter, mRNA
In short: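 Cells: HepG2, transiently transfected. Construct: GAL4-UAS reporter units regulated by exogenous NR-Gal4 chimeras. Time: 24 h. Detection: reporter mRNA by RT-PCR, capillary electrophoresis, fluorescence. Baseline: DMSO, upward fitting.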

[19] = target: Steroid hormone receptor ERR1 (Homo sapiens) (UniProt P11474); experiment: ATG_ERRa_TRANS: Attagene TRANS-FACTORIAL HepG2 Assay for human Estrogen-Related Receptor alpha (ERRa) (AID 2282971); conditions: HepG2 Attagene TRANS reporter, ERRa transactivation
In short: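 Reporter transcripts from ERRa-Gal4 chimera activity measured in transiently transfected human HepG2 cells 24 hours after dosing, using RT-PCR with 6-FAM primer extension, HpaI digestion and capillary electrophoresis; DMSO is baseline.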

Measured: AC50

Bile acid receptor (Homo sapiens), sequence (Q96RI1 whole entry, looked up, the tested form may be a part): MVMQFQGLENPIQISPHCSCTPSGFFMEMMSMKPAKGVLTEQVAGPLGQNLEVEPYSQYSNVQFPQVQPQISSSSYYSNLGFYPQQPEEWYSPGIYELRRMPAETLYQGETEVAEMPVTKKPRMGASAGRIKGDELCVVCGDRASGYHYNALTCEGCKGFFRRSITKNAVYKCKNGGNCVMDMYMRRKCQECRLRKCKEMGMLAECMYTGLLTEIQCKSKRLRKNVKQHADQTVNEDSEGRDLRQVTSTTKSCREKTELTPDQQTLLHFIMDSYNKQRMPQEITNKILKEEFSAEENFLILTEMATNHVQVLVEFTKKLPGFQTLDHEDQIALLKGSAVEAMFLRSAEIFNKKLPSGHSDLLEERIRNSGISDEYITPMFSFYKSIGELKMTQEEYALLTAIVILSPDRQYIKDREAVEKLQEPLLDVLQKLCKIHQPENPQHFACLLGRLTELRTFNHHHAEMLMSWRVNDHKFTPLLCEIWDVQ
Oxysterols receptor LXR-beta (Homo sapiens), sequence (P55055 whole entry, looked up, the tested form may be a part): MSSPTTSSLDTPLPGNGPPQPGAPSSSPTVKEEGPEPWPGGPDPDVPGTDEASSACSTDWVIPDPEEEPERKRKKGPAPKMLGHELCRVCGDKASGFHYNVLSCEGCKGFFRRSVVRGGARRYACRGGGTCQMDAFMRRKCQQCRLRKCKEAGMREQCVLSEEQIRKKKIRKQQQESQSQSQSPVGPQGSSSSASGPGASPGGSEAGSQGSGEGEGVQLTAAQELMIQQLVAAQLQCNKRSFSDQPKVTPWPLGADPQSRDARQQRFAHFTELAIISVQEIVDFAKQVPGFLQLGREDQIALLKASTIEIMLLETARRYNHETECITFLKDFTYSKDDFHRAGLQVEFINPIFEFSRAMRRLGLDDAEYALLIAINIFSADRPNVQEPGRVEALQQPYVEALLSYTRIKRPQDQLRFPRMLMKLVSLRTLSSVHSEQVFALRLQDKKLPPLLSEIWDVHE
Glucocorticoid receptor (Homo sapiens), sequence (P04150 whole entry, looked up, the tested form may be a part): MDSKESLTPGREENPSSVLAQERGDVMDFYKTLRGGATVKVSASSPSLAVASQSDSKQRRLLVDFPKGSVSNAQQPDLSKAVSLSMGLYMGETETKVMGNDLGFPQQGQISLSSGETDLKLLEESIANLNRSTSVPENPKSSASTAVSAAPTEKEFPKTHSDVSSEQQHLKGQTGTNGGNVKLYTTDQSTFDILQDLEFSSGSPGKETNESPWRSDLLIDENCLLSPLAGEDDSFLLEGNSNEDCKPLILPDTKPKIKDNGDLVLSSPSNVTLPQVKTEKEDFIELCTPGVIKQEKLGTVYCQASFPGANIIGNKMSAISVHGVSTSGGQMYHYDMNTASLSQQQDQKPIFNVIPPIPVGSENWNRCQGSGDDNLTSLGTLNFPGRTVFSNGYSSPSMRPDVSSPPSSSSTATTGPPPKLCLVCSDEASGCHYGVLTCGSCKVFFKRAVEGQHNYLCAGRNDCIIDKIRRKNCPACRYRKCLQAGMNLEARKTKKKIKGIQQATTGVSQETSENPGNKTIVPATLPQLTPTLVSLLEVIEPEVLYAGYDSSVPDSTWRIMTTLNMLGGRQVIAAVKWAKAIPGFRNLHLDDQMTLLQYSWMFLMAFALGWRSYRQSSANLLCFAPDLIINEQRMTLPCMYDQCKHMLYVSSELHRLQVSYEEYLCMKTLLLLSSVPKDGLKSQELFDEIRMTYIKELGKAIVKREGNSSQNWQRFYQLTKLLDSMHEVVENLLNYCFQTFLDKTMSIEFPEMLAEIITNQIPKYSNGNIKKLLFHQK
Estrogen receptor (Homo sapiens), sequence (P03372 whole entry, looked up, the tested form may be a part): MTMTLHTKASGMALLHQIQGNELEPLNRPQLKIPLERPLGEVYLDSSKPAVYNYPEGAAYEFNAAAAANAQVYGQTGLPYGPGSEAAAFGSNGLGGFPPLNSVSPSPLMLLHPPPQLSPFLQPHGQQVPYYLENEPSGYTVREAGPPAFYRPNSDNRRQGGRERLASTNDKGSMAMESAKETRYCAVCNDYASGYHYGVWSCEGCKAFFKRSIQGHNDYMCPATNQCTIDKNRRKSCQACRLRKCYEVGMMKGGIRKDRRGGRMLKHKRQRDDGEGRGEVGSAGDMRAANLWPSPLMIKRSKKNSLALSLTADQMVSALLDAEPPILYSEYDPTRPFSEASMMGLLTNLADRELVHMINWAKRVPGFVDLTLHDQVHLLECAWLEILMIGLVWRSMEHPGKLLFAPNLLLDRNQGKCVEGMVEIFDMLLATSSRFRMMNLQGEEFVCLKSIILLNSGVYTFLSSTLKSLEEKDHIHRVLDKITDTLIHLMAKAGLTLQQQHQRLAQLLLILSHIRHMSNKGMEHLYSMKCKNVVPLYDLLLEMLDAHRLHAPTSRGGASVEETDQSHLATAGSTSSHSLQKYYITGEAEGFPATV
Nuclear respiratory factor 1 (Homo sapiens), sequence (Q16656 whole entry, looked up): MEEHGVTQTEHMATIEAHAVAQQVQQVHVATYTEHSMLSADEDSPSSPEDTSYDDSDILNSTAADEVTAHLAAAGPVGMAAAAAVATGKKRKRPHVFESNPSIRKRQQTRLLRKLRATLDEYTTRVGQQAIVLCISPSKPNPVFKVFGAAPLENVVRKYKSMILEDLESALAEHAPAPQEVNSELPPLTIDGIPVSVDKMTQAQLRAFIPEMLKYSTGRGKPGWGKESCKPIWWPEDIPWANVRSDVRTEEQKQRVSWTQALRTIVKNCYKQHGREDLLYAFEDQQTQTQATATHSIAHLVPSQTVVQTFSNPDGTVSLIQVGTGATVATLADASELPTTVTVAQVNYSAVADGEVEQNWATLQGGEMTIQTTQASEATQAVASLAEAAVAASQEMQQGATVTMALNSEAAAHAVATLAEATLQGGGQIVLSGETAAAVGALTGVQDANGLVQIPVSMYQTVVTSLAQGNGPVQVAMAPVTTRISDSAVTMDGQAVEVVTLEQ
Nuclear receptor subfamily 1 group I member 3 (Homo sapiens), sequence (Q14994 whole entry, looked up, the tested form may be a part): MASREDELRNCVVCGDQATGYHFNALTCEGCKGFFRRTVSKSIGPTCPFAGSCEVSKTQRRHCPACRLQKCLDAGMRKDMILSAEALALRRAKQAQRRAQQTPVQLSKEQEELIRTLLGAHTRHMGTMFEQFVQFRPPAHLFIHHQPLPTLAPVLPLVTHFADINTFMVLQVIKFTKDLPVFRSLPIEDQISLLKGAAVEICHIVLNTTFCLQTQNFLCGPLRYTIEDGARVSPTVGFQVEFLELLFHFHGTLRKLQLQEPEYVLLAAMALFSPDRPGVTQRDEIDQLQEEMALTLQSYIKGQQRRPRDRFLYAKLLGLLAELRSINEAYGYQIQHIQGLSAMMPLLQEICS
Nuclear receptor subfamily 4 group A member 2 (Homo sapiens), sequence (P43354 whole entry, looked up, the tested form may be a part): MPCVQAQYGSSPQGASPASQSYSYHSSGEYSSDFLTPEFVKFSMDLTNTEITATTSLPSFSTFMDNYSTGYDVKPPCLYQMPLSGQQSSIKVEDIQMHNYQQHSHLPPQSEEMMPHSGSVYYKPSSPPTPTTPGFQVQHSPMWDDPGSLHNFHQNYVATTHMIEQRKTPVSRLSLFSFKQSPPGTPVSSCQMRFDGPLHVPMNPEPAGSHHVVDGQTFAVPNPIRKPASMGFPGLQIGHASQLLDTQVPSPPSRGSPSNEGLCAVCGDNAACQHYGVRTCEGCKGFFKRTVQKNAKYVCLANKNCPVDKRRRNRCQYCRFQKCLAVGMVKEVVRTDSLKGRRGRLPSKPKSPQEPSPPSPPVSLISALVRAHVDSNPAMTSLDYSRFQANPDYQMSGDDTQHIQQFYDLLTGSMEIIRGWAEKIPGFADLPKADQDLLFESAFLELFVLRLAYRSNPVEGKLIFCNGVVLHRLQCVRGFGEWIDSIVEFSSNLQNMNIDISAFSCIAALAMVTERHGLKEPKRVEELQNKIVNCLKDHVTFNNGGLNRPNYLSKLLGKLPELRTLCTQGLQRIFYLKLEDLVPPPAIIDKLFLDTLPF
Hepatocyte nuclear factor 4-alpha (Homo sapiens), sequence (P41235 whole entry, looked up, the tested form may be a part): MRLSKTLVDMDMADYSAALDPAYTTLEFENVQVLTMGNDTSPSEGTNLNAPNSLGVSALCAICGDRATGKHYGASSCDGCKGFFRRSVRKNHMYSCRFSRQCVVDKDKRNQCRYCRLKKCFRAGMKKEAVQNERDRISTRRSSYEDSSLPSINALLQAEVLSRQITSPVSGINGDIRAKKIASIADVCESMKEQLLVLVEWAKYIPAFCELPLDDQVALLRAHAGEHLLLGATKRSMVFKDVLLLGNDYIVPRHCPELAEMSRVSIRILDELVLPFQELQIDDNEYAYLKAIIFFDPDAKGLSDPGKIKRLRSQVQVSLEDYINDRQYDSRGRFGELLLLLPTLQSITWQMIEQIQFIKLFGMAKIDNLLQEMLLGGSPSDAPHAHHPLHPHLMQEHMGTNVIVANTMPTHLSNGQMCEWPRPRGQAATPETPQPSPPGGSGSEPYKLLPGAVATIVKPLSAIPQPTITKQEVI
X-box-binding protein 1 (Homo sapiens), sequence (P17861 whole entry, looked up): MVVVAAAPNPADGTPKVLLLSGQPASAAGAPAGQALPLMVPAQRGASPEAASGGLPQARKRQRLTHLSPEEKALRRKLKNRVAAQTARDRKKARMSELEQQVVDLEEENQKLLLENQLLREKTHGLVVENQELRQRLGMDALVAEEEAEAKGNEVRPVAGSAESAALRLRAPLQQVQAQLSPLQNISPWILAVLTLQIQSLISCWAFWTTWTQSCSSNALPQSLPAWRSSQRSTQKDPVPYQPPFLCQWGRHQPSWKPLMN
Oxysterols receptor LXR-alpha (Homo sapiens), sequence (Q13133 whole entry, looked up, the tested form may be a part): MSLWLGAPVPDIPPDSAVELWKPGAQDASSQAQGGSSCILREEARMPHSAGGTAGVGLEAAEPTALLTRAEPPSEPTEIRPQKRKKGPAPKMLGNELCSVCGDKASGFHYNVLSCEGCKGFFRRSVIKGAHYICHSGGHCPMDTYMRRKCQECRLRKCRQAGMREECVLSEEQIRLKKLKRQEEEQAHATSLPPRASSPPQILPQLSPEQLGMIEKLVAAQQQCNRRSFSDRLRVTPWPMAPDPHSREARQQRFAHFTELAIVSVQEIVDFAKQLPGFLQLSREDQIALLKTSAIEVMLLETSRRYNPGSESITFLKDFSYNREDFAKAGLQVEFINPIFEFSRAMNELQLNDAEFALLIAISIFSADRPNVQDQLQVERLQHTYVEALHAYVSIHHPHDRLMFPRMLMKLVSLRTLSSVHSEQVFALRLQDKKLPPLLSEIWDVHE

CC1(C)OC[C@@H]2O[C@@]3(C(=O)O)OC(C)(C)O[C@H]3[C@@H]2O1
inactive: [1] | [2] | [3] | [4] | [5] | [6] | [7] | [8] | [9] | [10]

c1ccc2sc(SN(C3CCCCC3)C3CCCCC3)nc2c1
active: [2] 335 nM | [3] 4650 nM
inactive: [1] | [4] | [5] | [6] | [11] | [12] | [13] | [14] | [9] | [10]

CC(C)=CCC[C@](C)(O)[C@@H]1CC=C(C)CC1
inactive: [1] | [2] | [3] | [4] | [5] | [6] | [12] | [14] | [9] | [10]

CCCCC/C=C/C=C/C=O
inactive: [1] | [2] | [3] | [4] | [5] | [7] | [15] | [11] | [12] | [8] | [16] | [14] | [9] | [10]

CNC(=O)Oc1ccc2c(c1)[C@]1(C)CCN(C)[C@@H]1N2C
inactive: [1] | [2] | [3] | [4] | [5] | [6] | [15] | [11] | [16] | [14] | [9]

CCCCN
inactive: [1] | [2] | [3] | [4] | [5] | [6] | [7] | [15] | [17] | [13] | [14] | [9] | [10]

CCCCCCCCCCCCN(CCCCCCCCCCCC)CCCCCCCCCCCC
inactive: [1] | [2] | [3] | [4] | [5] | [6] | [12] | [17] | [8] | [16] | [9] | [10]

CC1(C)[C@H](C(=O)OCc2cccc(Oc3ccccc3)c2)[C@@H]1C=C(Cl)Cl
inactive: [1] | [2] | [3] | [18] | [5] | [7] | [15] | [17] | [13] | [8] | [16] | [14] | [10]

O=C(O)C[C@H](O)C[C@H](O)/C=C/c1c(C2CC2)nc2ccccc2c1-c1ccc(F)cc1
inactive: [1] | [2] | [3] | [18] | [19] | [7] | [15] | [11] | [17] | [13] | [8] | [16] | [9]

C=C(C)C(=O)OCc1ccccc1
inactive: [1] | [2] | [3] | [18] | [19] | [5] | [6] | [13] | [16] | [14] | [10]

CC1(CO)CN(c2ccccc2)NC1=O (centres undefined)
inactive: [1] | [2] | [3] | [4] | [5] | [8] | [16] | [14] | [9] | [10]
